The source of these data is PubChem BioAssay (NCATS).

Records with an inconclusive call do not appear. Active and inactive are the calls of the source. Calls come from the whole dose curve; as a rule, active = well fitted curve in the direction sought with a large enough effect; inconclusive = small, poorly fitted or top-dose-only effect, or another doubt; inactive = no such curve, though single readings can be large; an effect the other way counts as inactive or inconclusive.

A short description of experiment [1]: S16 Schwann cell viability assay (CellTiter-Glo assay) (AID 624031).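 Note: native untransfected S16 rat Schwann cells; cellular ATP luminescence as a viability measure; nearly all actives have a fitted effect of over 70% in size.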 The settings on record: S16 rat Schwann cells viability, 24 h; series mostly up to 25.7 µM. A digest of the protocol:
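Parental S16 cells, 24 h compound, 37 °C. ATP-luminescence viability; DMSO = 0% activity, empty wells as reference; curves classified by fit quality and efficacy.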
In general terms: In ATP-based viability assays light output follows the ATP content of the culture.

The next experiment has as its system 3D7. The experiment is described as follows: qHTS profiling for inhibitors of Plasmodium falciparum proliferation (AID 504749). Note: nearly all actives have a fitted effect of over 60% in size. Note: potency is the fitted concentration of half-maximal effect. As to conditions: P. falciparum in erythrocytes, SYBR Green DNA, 72 h; series mostly up to 12.8 µM. A digest of the protocol:
(§1)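 Each compound contacts P. falciparum-infected red blood cells for 72 h at 37 C; lysis buffer (Tris, EDTA, saponin, Triton X, SYBR Green I) is added and fluorescence measured next morning; values normalized to controls.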

For a further experiment, the system named is AS120. The description is as above. The settings on record: P. falciparum in erythrocytes, SYBR Green DNA, 72 h; series mostly up to 12.8 µM. A digest of the protocol: as §1
For another experiment, the system named is ATS189. Described as above. The settings on record: P. falciparum in erythrocytes, SYBR Green DNA, 72 h; series mostly up to 12.8 µM. The method in brief:
as §1

The next experiment has as its system CP185. The description is as above. As to conditions: P. falciparum in erythrocytes, SYBR Green DNA, 72 h; series mostly up to 12.8 µM. A digest of the protocol: as §1
The test system of the next experiment is CP252. Described as above. As to conditions: P. falciparum in erythrocytes, SYBR Green DNA, 72 h; series mostly up to 12.8 µM. A digest of the protocol:
as §1

In the next experiment the test system is CP286. Described as above. The settings on record: P. falciparum in erythrocytes, SYBR Green DNA, 72 h; series mostly up to 12.8 µM. A digest of the protocol: as §1
The next experiment relates to CP297. The experiment is described as above. The settings on record: P. falciparum in erythrocytes, SYBR Green DNA, 72 h; series mostly up to 12.8 µM. The method in brief:
as §1

A further experiment deals with Dd2. The description is as above. The settings on record: P. falciparum in erythrocytes, SYBR Green DNA, 72 h; series mostly up to 12.8 µM. The method in brief:
as §1

A further experiment concerns ECU. The description is as above. As to conditions: P. falciparum in erythrocytes, SYBR Green DNA, 72 h; series mostly up to 12.8 µM. A digest of the protocol:
as §1

Another experiment relates to HB3. The description is as above. The settings on record: P. falciparum in erythrocytes, SYBR Green DNA, 72 h; series mostly up to 12.8 µM. The method in brief: as §1
The subject of the next experiment is N140. The description is as above. The settings on record: P. falciparum in erythrocytes, SYBR Green DNA, 72 h; series mostly up to 12.8 µM. A digest of the protocol:
as §1

Another experiment relates to PAD. The description is as above. As to conditions: P. falciparum in erythrocytes, SYBR Green DNA, 72 h; series mostly up to 12.8 µM. A digest of the protocol:
as §1

For the next experiment, the system named is PC15. The description is as above. As to conditions: P. falciparum in erythrocytes, SYBR Green DNA, 72 h; series mostly up to 12.8 µM. The method in brief: as §1
A further experiment has as its system TAB113. The experiment is described as above. As to conditions: P. falciparum in erythrocytes, SYBR Green DNA, 72 h; series mostly up to 12.8 µM. The method in brief:
as §1

A further experiment concerns W2. The experiment is described as above. The settings on record: P. falciparum in erythrocytes, SYBR Green DNA, 72 h; series mostly up to 12.8 µM. A digest of the protocol:
as §1

The next experiment concerns CP192. Described as above. As to conditions: P. falciparum in erythrocytes, SYBR Green DNA, 72 h; series mostly up to 12.8 µM. The method in brief: as §1
For a further experiment, the system named is CP266. The description is as above. As to conditions: P. falciparum in erythrocytes, SYBR Green DNA, 72 h; series mostly up to 12.8 µM. A digest of the protocol:
as §1

The next experiment deals with CP268. The description is as above. As to conditions: P. falciparum in erythrocytes, SYBR Green DNA, 72 h; series mostly up to 12.8 µM. A digest of the protocol: as §1
In a further experiment the test system is CP315. The experiment is described as above. The settings on record: P. falciparum in erythrocytes, SYBR Green DNA, 72 h; series mostly up to 12.8 µM. A digest of the protocol: as §1

As for `Cc1cccc(C)c1NC(=O)[C@H](C)N`, the call in experiment [1] was inactive. In addition, the Potency entry in the experiment with 3D7, with AS120, with ATS189, in the experiment with CP185, in the experiment with CP252 and in the experiment on CP286 was “inactive” throughout. Further, the Potency entry in the experiment with Dd2, in the experiment with ECU, with HB3, in the experiment on N140, in the experiment on PAD and in the experiment with PC15 was “inactive” in each case. Also, the Potency result with TAB113 and in the experiment on W2 was “inactive” in each case. For the same compound, the Potency with CP297 is 5.1 µM (active).

For `COc1ccccc1OC[C@H](O)CO`, the compound was classed as inactive in [1]. Moreover, the Potency result with 3D7, in the experiment with AS120, in the experiment on ATS189, in the experiment with CP185, in the experiment with CP192 and in the experiment with CP252 was “inactive” in each case. The Potency entry in the experiment on CP266, in the experiment with CP268, in the experiment on CP286, in the experiment with CP297, in the experiment with CP315 and in the experiment on Dd2 was “inactive” each time. Also, the Potency result in the experiment on ECU, in the experiment with HB3, in the experiment on N140, in the experiment on PAD, in the experiment with PC15 and in the experiment with TAB113 was “inactive” in each case. In the experiment with W2, the Potency entry is “inactive”.

Take `Cc1ccc2c(c1)c1c3n2CCN[C@H]3CCC1`: the Potency entry with 3D7, in the experiment with AS120, with CP185, in the experiment with CP192, in the experiment on CP252 and in the experiment on CP266 was “inactive” each time. In addition, the Potency result with CP268, in the experiment on CP315, in the experiment with HB3, in the experiment on N140 and in the experiment on TAB113 was “inactive” each time.

With `Cc1ncc([N+](=O)[O-])n1C[C@H](O)CCl`, the outcome in [1] was inactive. Besides, the Potency entry in the experiment with 3D7, in the experiment with AS120, in the experiment with ATS189, in the experiment on CP185, in the experiment on CP192 and in the experiment with CP252 was “inactive” each time. The Potency entry with CP266, in the experiment with CP268, with CP286, in the experiment on CP297, in the experiment on CP315 and in the experiment with Dd2 was “inactive” each time. Moreover, the Potency result in the experiment with ECU, in the experiment with HB3, in the experiment on N140, in the experiment on PAD, in the experiment on PC15 and in the experiment on TAB113 was “inactive” each time. In addition, the Potency result in the experiment on W2 was “inactive”.

`CCN[C@@H]1CN(CCCOC)S(=O)(=O)c2sc(S(N)(=O)=O)cc21`: in [1], the outcome was inactive. Besides, the Potency result in the experiment with 3D7, in the experiment with AS120, with ATS189, with CP185, in the experiment with CP192 and in the experiment with CP252 was “inactive” in each case. For the same compound, the Potency entry in the experiment with CP266, in the experiment with CP268, in the experiment with CP286, in the experiment with CP297, in the experiment on CP315 and in the experiment with Dd2 was “inactive” each time. Besides, the Potency entry in the experiment on ECU, with HB3, in the experiment on N140, in the experiment with PAD, in the experiment on PC15 and with TAB113 was “inactive” throughout. For the same compound, the Potency result in the experiment with W2 is “inactive”.
